From PubChem BioAssay (NCATS) come the findings set out here.

For one assay, the system named is W2. In words: qHTS profiling for inhibitors of Plasmodium falciparum proliferation (AID 504749). Also: nearly all actives have a fitted effect of over 60% in size. The conditions noted are these: P. falciparum in erythrocytes, SYBR Green DNA, 72 h; series mostly up to 28.7 µM. The gist of the method:
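Each compound contacts P. falciparum-infected red blood cells for 72 h at 37 C; lysis buffer (Tris, EDTA, saponin, Triton X, SYBR Green I) is added and fluorescence measured next morning; values normalized to controls.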
In general terms: qHTS replaces the single test concentration by a dilution series.

The test system of the next assay is HEK293. In words: Cytotoxic Profiling of Annotated Libraries Using Quantitative High-Throughput Screening (AID 1296008). Also: nearly all actives have a fitted effect of over 60% in size. As to max response: % is scaled to controls: 0 for no effect and ±100 for the full control effect. The conditions noted are these: Five cell lines viability, CellTiter-Glo ATP luminescence, 48-72 h; max response: active compounds read low. The gist of the method:
(§1)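 Cells exposed to compounds for 48 or 72 hr at 37 degrees Celsius. Viability read as ATP-coupled luminescence with CellTiter-Glo after 10 min at room temperature.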
Background: ATP-based viability assays read luminescence as a measure of living cells.

Assay [1] deals with HaCat. Described as above. The conditions noted are these: Five cell lines viability, CellTiter-Glo ATP luminescence, 48-72 h; max response: active compounds read low. The gist of the method:
as §1

The test system of the next assay is KB-3-1. The description is as above. To be noted: Five cell lines viability, CellTiter-Glo ATP luminescence, 48-72 h; max response: active compounds read low. The gist of the method:
as §1

The test system of assay [2] is NIH3T3. Described as above. To be noted: Five cell lines viability, CellTiter-Glo ATP luminescence, 48-72 h; max response: active compounds read low. In outline: as §1
The subject of assay [3] is HACAT. The experiment in a line: qHTS assay to identify novel small-molecules to repurpose for Merkel cell carcinoma treatment (AID 1296009). Also: nearly all actives have a fitted effect of over 60% in size. To be noted: MCC and control cell lines, CellTiter-Glo viability, 72 h; at 44.8 µM (top of the series) unless noted. The gist of the method: (§2)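 Dose-response viability screen; 72 hr exposure at 37 degree celsius; CellTiter-Glo added, 10 min room temperature, luminescence read; RLUs scaled between no-cell and DMSO wells.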

The subject of a further assay is MCC-13. The assay is described as above. The conditions noted are these: MCC and control cell lines, CellTiter-Glo viability, 72 h; series mostly up to 46 µM. The gist of the method: as §2
Another assay deals with MCC-26. The description is as above. To be noted: MCC and control cell lines, CellTiter-Glo viability, 72 h; series mostly up to 46 µM. In outline: as §2
For another assay, the system named is MKL-1. Described as above. The conditions noted are these: MCC and control cell lines, CellTiter-Glo viability, 72 h; series mostly up to 46 µM. In outline:
as §2

The next assay deals with MKL-2. Described as above. The conditions noted are these: MCC and control cell lines, CellTiter-Glo viability, 72 h; series mostly up to 46 µM. In outline:
as §2

Another assay concerns UISO. Described as above. The conditions noted are these: MCC and control cell lines, CellTiter-Glo viability, 72 h; series mostly up to 46 µM. In outline: as §2
The next assay concerns WaGa. Described as above. The conditions noted are these: MCC and control cell lines, CellTiter-Glo viability, 72 h; series mostly up to 46 µM. In outline:
as §2

A further assay deals with C33A. The experiment in a line: Primary qHTS to identify gynecologic anti-cancer compounds using libraries of approved drugs and bioactive compounds (AID 1345084). Also: nearly all actives have a fitted effect of over 55% in size. To be noted: Gynecologic cancer cell panel viability, ATPlite luminescence, 48 h; series mostly up to 57.5 µM. The gist of the method: (§3)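 48 h compound exposure at 37 C, 5% CO2; five-point qHTS. ATPlite luminescence readout of cell ATP.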

For another assay, the system named is CASKI. The assay is described as above. To be noted: Gynecologic cancer cell panel viability, ATPlite luminescence, 48 h; series mostly up to 57.5 µM. In outline:
as §3

Another assay relates to Es-2. The assay is described as above. To be noted: Gynecologic cancer cell panel viability, ATPlite luminescence, 48 h; series mostly up to 57.5 µM. The gist of the method:
as §3

In a further assay the test system is HeLa. The assay is described as above. To be noted: Gynecologic cancer cell panel viability, ATPlite luminescence, 48 h; series mostly up to 57.5 µM. In outline: as §3
The subject of a further assay is CAOV3. The description is as above. To be noted: Gynecologic cancer cell panel viability, ATPlite luminescence, 48 h; series mostly up to 57.5 µM. In outline: as §3
A further assay deals with HEK293T. In words: qHTS assay to identify novel small-molecules to repurpose for Merkel cell carcinoma treatment (AID 1296009). Also: nearly all actives have a fitted effect of over 60% in size. To be noted: MCC and control cell lines, CellTiter-Glo viability, 72 h; at 44.8 µM (top of the series) unless noted. In outline:
as §2

Assay [4] has as its system NIH3T3. The description is as above. The conditions noted are these: MCC and control cell lines, CellTiter-Glo viability, 72 h; at 44.8 µM (top of the series). In outline: as §2

Records with an inconclusive call do not appear. The source made the active and inactive calls. Calls follow the shape of the dose curve; as a rule, active = well fitted curve in the direction sought with a large enough effect; inconclusive = small, poorly fitted or top-dose-only effect, or another doubt; inactive = no such curve, though single readings can be large; an effect the other way counts as inactive or inconclusive.
Potency is read from the fitted curve at half-maximal effect.

In the case of `COc1cc(C(=O)N2CCCCCCC2)cc(OC)c1OC`, the Potency result in the assay with W2, with MCC-13, with MCC-26, in the assay on MKL-1, with MKL-2 and with UISO was “inactive” throughout. In addition, the Potency result in the assay with WaGa, in the assay on C33A, with CASKI, with Es-2 and with HeLa was “inactive” throughout. Also, the max response in the assay on HEK293 is 0.115% (inactive); in the assay with KB-3-1 it was -4.88% (inactive); in the assay on NIH3T3 [2], 2.92% (inactive). Also, the compound was called inactive with HaCat [1] and in the assay on HACAT [3].
For `Cc1ccc(S(=O)(=O)NC(=O)NC2CCCC2)cc1`, the Potency entry with W2, with MCC-13, in the assay with MCC-26, in the assay on MKL-1, in the assay with MKL-2 and in the assay on UISO was “inactive” throughout. Also, the Potency entry with WaGa, in the assay with C33A, in the assay with CASKI, in the assay on Es-2 and in the assay with HeLa was “inactive” each time. The max response is -5.76% (inactive) with HEK293, 2.64% (inactive) in the assay with HaCat [1], 5.86% (inactive) in the assay with KB-3-1 and 3.93% (inactive) in the assay on NIH3T3 [2].
Take `C#C[C@]1(O)CC[C@H]2[C@@H]3CCC4=Cc5oncc5C[C@]4(C)[C@H]3CC[C@@]21C`: the Potency entry in the assay on W2, with MCC-13, in the assay on MCC-26, in the assay on MKL-1, with MKL-2 and in the assay with UISO was “inactive” in each case. The Potency entry in the assay with WaGa, in the assay with C33A, with CAOV3, in the assay on CASKI and with Es-2 was “inactive” in each case. For the same compound, the Potency is 21.1 µM (active) with HEK293 and 0.794 µM (active) in the assay with HeLa. Also, the max response with KB-3-1 was -24% (inactive).
Consider `Cc1cc2c(OCC(CNC(C)(C)C)OC(=O)c3ccccc3)cccc2[nH]1` (stereo not drawn), for which the Potency in the assay with W2 was 2.13 µM (active). For the same compound, the compound was classed as inactive in the assay on HEK293 and in the assay on HEK293T. Further, the max response in the assay with HaCat [1] was 1.54% (inactive); with KB-3-1, -8.32% (inactive); with NIH3T3 [2] it was 2.07% (inactive). For the same compound, the Potency entry in the assay with MCC-13, in the assay on MCC-26, with MKL-1, in the assay with MKL-2, in the assay with UISO and with C33A was “inactive” in each case. The Potency result in the assay on CAOV3, in the assay on CASKI, in the assay with Es-2 and with HeLa was “inactive” in each case.
As to `O=C(Nc1ncc([N+](=O)[O-])s1)c1cccs1`, the Potency entry in the assay with W2, in the assay with C33A and in the assay with CAOV3 was “inactive” throughout. Further, the Potency with HEK293 is 15 µM (active); in the assay with WaGa, 26.6 µM (active). Also, in the assay on HaCat [1], the max response is -23.3% (inactive).
`O=C(O)C1(C(=O)O)CCC1.[NH2-].[NH2-].[Pt+2]`: the max response with HEK293 was 1.14% (inactive); with HaCat [1], 1.48% (inactive); with KB-3-1, 13% (inactive); with NIH3T3 [2], -2.25% (inactive). In addition, the Potency entry in the assay on MCC-13, in the assay with MCC-26, in the assay on MKL-1, in the assay on MKL-2, in the assay on UISO and with WaGa was “inactive” throughout. Also, the Potency result in the assay on C33A, in the assay with CAOV3, in the assay on CASKI, in the assay with Es-2 and in the assay with HeLa was “inactive” in each case.
In the case of `NS(=O)(=O)c1cc(C(=O)O)cc(N2CCCC2)c1Oc1ccccc1`, the max response was 2.69% (inactive) in the assay on HEK293, -7.61% (inactive) with HaCat [1], 3.66% (inactive) with KB-3-1 and -1.53% (inactive) in the assay on NIH3T3 [2]. The Potency result with MCC-13, in the assay with MKL-1, in the assay on MKL-2, with UISO, with WaGa and in the assay on C33A was “inactive” throughout. For the same compound, the Potency result with CAOV3, in the assay with CASKI, in the assay with Es-2 and in the assay with HeLa was “inactive” in each case.
In the case of `Oc1ccc(Cl)cc1Cc1cc(Cl)ccc1O`, the Potency in the assay with HEK293 is 21.1 µM (active); in the assay on MKL-1 it was 23.7 µM (active); in the assay with MKL-2, 11.9 µM (active). The Potency result in the assay on CASKI, with Es-2 and in the assay with HeLa was “inactive” each time.
On to `CC(=O)OC[C@H]1O[C@@H](n2ncc(=O)[nH]c2=O)[C@H](OC(C)=O)[C@@H]1OC(C)=O`, for which the Potency entry in the assay with W2, in the assay with MCC-13, with MCC-26, in the assay with MKL-1, in the assay on MKL-2 and with UISO was “inactive” in each case. The Potency entry in the assay on C33A, with CAOV3 and in the assay with HeLa was “inactive” each time. Moreover, in the assay with HEK293, the Potency is 0.944 µM (active). Moreover, the max response in the assay on HaCat [1] is -1.52% (inactive).
Regarding `CCOC(=O)[C@H](CCc1ccccc1)N[C@@H](C)C(=O)N1[C@H](C(=O)O)C[C@H]2CCCC[C@@H]21`, the Potency entry in the assay on W2 is “inactive”.
As to `Oc1ccccc1C=NCc1ccccc1`, the Potency entry in the assay with W2, with MCC-13, with MKL-1, with MKL-2, in the assay with UISO and with WaGa was “inactive” in each case. Further, the Potency result with C33A, with CAOV3, in the assay with CASKI, with Es-2 and in the assay on HeLa was “inactive” throughout. The max response with HEK293 is -3.05% (inactive); with HaCat [1], -1.46% (inactive). The outcome with NIH3T3 [2] and with NIH3T3 [4] was inactive.
Turning to `CN(C)CCOC(c1ccc(Cl)cc1)c1ccccn1` (stereo not drawn), the Potency with W2 was 1.07 µM (active). The max response with HEK293 was -23.8% (inactive). Besides, the Potency entry in the assay on MCC-13, with MKL-1, with MKL-2, in the assay on UISO and in the assay on WaGa was “inactive” in each case.
As to `CCC1Nc2cc(Cl)c(S(N)(=O)=O)cc2S(=O)(=O)N1` (stereo not drawn), the Potency entry with W2, in the assay with MCC-13, in the assay on MCC-26, with MKL-1, in the assay with MKL-2 and in the assay with UISO was “inactive” throughout. In addition, the Potency result in the assay with WaGa, in the assay with C33A, with CAOV3, in the assay on CASKI, in the assay with Es-2 and in the assay with HeLa was “inactive” in each case. In addition, the result with HEK293 and in the assay with HEK293T was inactive. For the same compound, the max response in the assay on HaCat [1] is 3.1% (inactive); with KB-3-1 it was -3.7% (inactive); in the assay on NIH3T3 [2], 3.7% (inactive).
In the case of `C[C@@H](O)[C@H]1C(=O)N2C(C(=O)O)=C([C@H]3CCCO3)S[C@H]12`, the max response in the assay on HEK293 is -1.4% (inactive); in the assay on KB-3-1, 3.93% (inactive). Also, the compound was classed as inactive in the assay on HaCat [1], in the assay on NIH3T3 [2], in the assay on HACAT [3] and with NIH3T3 [4]. Further, the Potency entry with MCC-13, with MKL-1, in the assay on MKL-2, in the assay on UISO, in the assay on WaGa and in the assay with C33A was “inactive” in each case. The Potency result in the assay with CASKI, in the assay with Es-2 and in the assay with HeLa was “inactive” each time.
